# PubChem BioAssay (NCI)
# About 83,000 compounds went through this panel and 20% of them were active in at least one assay; those are over-represented in the sample as a whole.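 Cells were grown in 96-well plates and exposed to the test compound at a single concentration for 48 hours; results are reported as percent growth, with values below 10 considered active.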 Values without a mark were called inactive. Active and inactive are the calls of the source.
# Tested on: K-562 leukemia
# Test: NCI-60 one-dose screen, 48 h (100 = growth as untreated, 0 = no growth, -100 = all killed)
# Conditions: 10 µM unless noted
row,Compound,growth
1,C=CC(=O)Nc1cccc(-c2nc(SC)nc(NCc3ccccc3)c2C#N)c1,60%
2,COC(=O)c1ccc2oc(NC(=O)c3ccc(Nc4ccc([N+](=O)[O-])cc4C)c([N+](=O)[O-])c3)nc2c1,104%
3,COc1cc(/C=C/c2cc(/C=C/c3ccc(O)c(OC)c3)n(-c3c(Cl)cccc3Cl)c(=O)n2)ccc1O,9.21% (active)
4,CSc1nc(Nc2cccc(NC(=O)CCl)c2)c(C#N)c(-c2cccc([N+](=O)[O-])c2)n1,5.6% (active)
5,CC(C)(C)N1CCC1CN (stereo unspecified),135%
6,Cc1ccc(NC(=O)/C=C/c2ccccc2)c(C(N)=O)c1,13.1%
7,COc1ccc(-n2nc(C)c3c(Nc4ccc(NC(=O)Nc5cccc(C(F)(F)F)c5)cc4)ncnc32)cc1,4.37% (active)
8,O=C1OCC2=C1C(c1ccncc1)c1cc3c(cc1N2CCO)OCO3 (stereo unspecified),110%
9,C#Cc1cccc(NC(=O)c2ccccc2NC(=O)C=C)c1,98.8% [8.25 µM]
10,CCOc1cc2ncc(C#N)c(Nc3ccc(F)c(Cl)c3)c2cc1NC(=O)CC1CCSS1 (stereo unspecified),-26.4% (active)
11,CN(Cc1cc(Cl)cc(Cl)c1O)Cc1cc(Cl)cc(Cl)c1O,98.5%
12,CC(=O)O[C@H]1[C@@H]2OC(=O)C(CSc3ccccc3)[C@@H]2C[C@H]2O[C@]2(C)CC/C=C(\C)CCC[C@@H]1C (stereo partly specified),63.1%
13,COc1ccc(/C=N/C2=C(C#N)C(c3ccc(N(C)C)cc3)c3ccc4ccccc4c3O2)cc1 (stereo unspecified),14.7%
14,C[n+]1ccccc1/C=C/c1ccc2cccc(O)c2n1,102%
15,Cc1nn(-c2ccc(F)cc2)c2ncnc(Oc3ccc(NC(=O)Nc4ccc(Cl)c(C(F)(F)F)c4)cc3)c12,105%
16,COc1ccc(C(=O)c2sc3nc(C)cc(C)c3c2N)cc1OC,92.6%
17,C=CC(=O)Nc1cccc(-c2nc(SC)nc(Nc3ccccc3OC)c2C#N)c1,8.6% (active)
18,Nc1nc2ncc(CCNc3ccc(C(=O)O)cc3)nc2c(=O)[nH]1,115%
19,CCCSc1ccc2nc(NC(=O)OC)[nH]c2c1,14.7%

row,Compound,growth
1,CCCc1cc(=O)n2c(C(=O)Nc3ccc(F)cc3)c(C(=O)Nc3ccc(F)cc3)sc2n1,75.1% [30 µM]
2,O=C(/C=C/c1ccccc1)c1ccc(O)c(CN2CCN(c3cc4c(cc3F)c(=O)c(C(=O)O)cn4C3CC3)CC2)c1,16.7%
3,CCOC(=O)c1sc2nc(-c3cccc(OC)c3)nc(N3CCOCC3)c2c1C,97.2%
4,CCCCCCCCCCCCC[N+](C)(C)Cc1ccccc1,2.97% (active)
5,CCCOc1ccc2nc(NC(=O)OC)[nH]c2c1,16.1%
6,Nc1n[nH]c2ccc([C@@H]3Nc4ccc5cn[nH]c5c4[C@H]4C5CCC(C5)[C@@H]34)cc12 (stereo partly specified),10.8%
7,O=c1nc2oc3ccc4ccccc4c3cc-2s1,11.9%
8,COC(=O)c1cccc(NC(=O)c2ccc(-c3cccc(N)c3)o2)c1,94.9%
9,CCOC(=O)c1c(C)oc2ncnc(N3CCN(C(=S)Nc4ccccc4)CC3)c12,85%
10,CCCCN(CCCC)CCCn1c(-c2ccccc2)ccc1-c1ccccc1,52.2%
11,CN1CCN(CCCOc2cccc3nc(Nc4ccc(Cl)c(F)c4)ccc23)CC1,-48.6% (active)
12,COc1cccc(/C=N/NC(=O)c2ccccc2Nc2ccnc(C(F)(F)F)c2)c1O,33.7%
13,COc1cc2nc(N3CCCC3)nc(NCc3ccccc3)c2cc1OC,1.41% (active)
14,COc1cc2c(cc1-c1c(C)noc1C)ncc1nc(-c3ccccn3)n([C@H](C)COC(F)F)c12,32.8%
15,COc1cccc(-c2nc3sccn3c2-c2ccnc(NCCCNS(=O)(=O)c3c(Cl)cccc3Cl)c2)c1,30.9%
16,N#Cc1c(-c2ccc(Cl)cc2)nc(NN=Cc2ccco2)nc1N1CCOCC1,104%
17,O=C(Nc1cccc2[nH]c(C(F)(F)F)nc12)c1ccc(-n2cnnn2)cc1,21.5%
18,CC1CCNC(C)C1 (stereo unspecified),108%
19,CCN(CC)c1ccc(-c2cc(-c3cc(OC)c(OC)c(OC)c3)nc(N3CCOCC3)c2C#N)cc1,1.69% (active)

# Tested on: MALME-3M melanoma
# Test: as above
# Conditions: 10 µM unless noted
row,Compound,growth
1,C=CC(=O)Nc1cccc(-c2nc(SC)nc(NCc3ccccc3)c2C#N)c1,66.4%
2,COC(=O)c1ccc2oc(NC(=O)c3ccc(Nc4ccc([N+](=O)[O-])cc4C)c([N+](=O)[O-])c3)nc2c1,100%
3,COc1cc(/C=C/c2cc(/C=C/c3ccc(O)c(OC)c3)n(-c3c(Cl)cccc3Cl)c(=O)n2)ccc1O,58.8%
4,CSc1nc(Nc2cccc(NC(=O)CCl)c2)c(C#N)c(-c2cccc([N+](=O)[O-])c2)n1,37.3%
5,CC(C)(C)N1CCC1CN (stereo unspecified),147%
6,Cc1ccc(NC(=O)/C=C/c2ccccc2)c(C(N)=O)c1,96.6%
7,COc1ccc(-n2nc(C)c3c(Nc4ccc(NC(=O)Nc5cccc(C(F)(F)F)c5)cc4)ncnc32)cc1,-10.9% (active)
8,O=C1OCC2=C1C(c1ccncc1)c1cc3c(cc1N2CCO)OCO3 (stereo unspecified),89.9%
9,C#Cc1cccc(NC(=O)c2ccccc2NC(=O)C=C)c1,102% [8.25 µM]
10,CCOc1cc2ncc(C#N)c(Nc3ccc(F)c(Cl)c3)c2cc1NC(=O)CC1CCSS1 (stereo unspecified),-57.8% (active)
11,CN(Cc1cc(Cl)cc(Cl)c1O)Cc1cc(Cl)cc(Cl)c1O,92.7%
12,CC(=O)O[C@H]1[C@@H]2OC(=O)C(CSc3ccccc3)[C@@H]2C[C@H]2O[C@]2(C)CC/C=C(\C)CCC[C@@H]1C (stereo partly specified),87.2%
13,COc1ccc(/C=N/C2=C(C#N)C(c3ccc(N(C)C)cc3)c3ccc4ccccc4c3O2)cc1 (stereo unspecified),72%
14,C[n+]1ccccc1/C=C/c1ccc2cccc(O)c2n1,146%
15,Cc1nn(-c2ccc(F)cc2)c2ncnc(Oc3ccc(NC(=O)Nc4ccc(Cl)c(C(F)(F)F)c4)cc3)c12,100%
16,COc1ccc(C(=O)c2sc3nc(C)cc(C)c3c2N)cc1OC,83.3%
17,C=CC(=O)Nc1cccc(-c2nc(SC)nc(Nc3ccccc3OC)c2C#N)c1,-10.4% (active)
18,Nc1nc2ncc(CCNc3ccc(C(=O)O)cc3)nc2c(=O)[nH]1,137%
19,CCCSc1ccc2nc(NC(=O)OC)[nH]c2c1,42%

row,Compound,growth
1,CCCc1cc(=O)n2c(C(=O)Nc3ccc(F)cc3)c(C(=O)Nc3ccc(F)cc3)sc2n1,38.5% [30 µM]
2,O=C(/C=C/c1ccccc1)c1ccc(O)c(CN2CCN(c3cc4c(cc3F)c(=O)c(C(=O)O)cn4C3CC3)CC2)c1,18.9%
3,CCOC(=O)c1sc2nc(-c3cccc(OC)c3)nc(N3CCOCC3)c2c1C,117%
4,CCCCCCCCCCCCC[N+](C)(C)Cc1ccccc1,-44.7% (active)
5,CCCOc1ccc2nc(NC(=O)OC)[nH]c2c1,38%
6,Nc1n[nH]c2ccc([C@@H]3Nc4ccc5cn[nH]c5c4[C@H]4C5CCC(C5)[C@@H]34)cc12 (stereo partly specified),51.7%
7,O=c1nc2oc3ccc4ccccc4c3cc-2s1,45.2%
8,COC(=O)c1cccc(NC(=O)c2ccc(-c3cccc(N)c3)o2)c1,91.1%
9,CCOC(=O)c1c(C)oc2ncnc(N3CCN(C(=S)Nc4ccccc4)CC3)c12,99.9%
10,CCCCN(CCCC)CCCn1c(-c2ccccc2)ccc1-c1ccccc1,86.2%
11,CN1CCN(CCCOc2cccc3nc(Nc4ccc(Cl)c(F)c4)ccc23)CC1,1.94% (active)
12,COc1cccc(/C=N/NC(=O)c2ccccc2Nc2ccnc(C(F)(F)F)c2)c1O,1.24% (active)
13,COc1cc2nc(N3CCCC3)nc(NCc3ccccc3)c2cc1OC,41.2%
14,COc1cc2c(cc1-c1c(C)noc1C)ncc1nc(-c3ccccn3)n([C@H](C)COC(F)F)c12,70.1%
15,COc1cccc(-c2nc3sccn3c2-c2ccnc(NCCCNS(=O)(=O)c3c(Cl)cccc3Cl)c2)c1,73.2%
16,N#Cc1c(-c2ccc(Cl)cc2)nc(NN=Cc2ccco2)nc1N1CCOCC1,42.4%
17,O=C(Nc1cccc2[nH]c(C(F)(F)F)nc12)c1ccc(-n2cnnn2)cc1,84.5%
18,CC1CCNC(C)C1 (stereo unspecified),110%
19,CCN(CC)c1ccc(-c2cc(-c3cc(OC)c(OC)c(OC)c3)nc(N3CCOCC3)c2C#N)cc1,-12.6% (active)
